According to PubChem BioAssay (NCATS):
Records with an inconclusive call do not appear. For part of these data: Results with a measured potency or affinity are listed apart. Activity calls are given as the source filed them.

Assays:
[1] = Ebola virus entry assay, green fluorescence channel
[2] = Ebola virus entry assay, blue channel fluorescence
[3] = Ebola virus entry assay, ratio channel
[4] = Ebola virus entry assay, reporter ratio channel; AC50: Channel type: primary unless noted; outcome: Channel type: primary unless noted
[5] = Immunotoxin (HA22) sensitization/mitigation study. Vehicle arm (PBS) (AID 1159510); settings: cancer cells viability with PBS vehicle (HA22 study); series mostly up to 46.1 µM; note: potency is the fitted concentration of half-maximal effect
[6] = Ebola virus entry assay, green channel fluorescence
[7] = qHTS assay for measurement of the activity of small molecule inhibitors on Zika virus induced Caspase-3 activity in human iPSC derived neural progenitor cells (hNPCs) (AID 1224857; active = well fitted inhibition curve with a large enough effect; note: % of control where 0% means no effect; nearly all actives have a fitted effect of over 65% in size); settings: hNPCs ZIKV-induced caspase-3/7, Caspase-Glo luminescence, 6 h; series mostly up to 45.7 µM
Summary of the method: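 Quantitative HTS format: human iPSC neural progenitors, 1 h compound pretreatment, ZIKV 2 FFU/cell for 6 h at 37 C. Percent inhibition derived from luminescent caspase-3/7 signal between uninfected and infected controls.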

[8] = qHTS assay for measurement of the activity of small molecule inhibitors on Zika virus induced Caspase-3 activity in human astrocytoma cells (AID 1224859; active = well fitted inhibition curve with a large enough effect;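 note: plate controls were ZIKV-infected untreated cells for no effect and uninfected cells for full effect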); settings: SNB-19 ZIKV-induced caspase-3/7, luminescence, 6 h; series mostly up to 45.7 µM
Summary of the method: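 Readout is luminescence from Caspase-Glo 3/7 added after a 6 h ZIKV infection (2 FFU/cell) of compound-pretreated (1 h) SNB-19 cells; data expressed as % inhibition versus uninfected and infected wells.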

[9] = Ebola virus entry assay, blue channel (ratio component)
[10] = High-throughput drug toxicity screening in the BPDCN cell line Gen2.2 (AID 1224824); settings: Gen2.2 BPDCN cells; at 45.8 µM (top of the series);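 note: cells exposed to compounds for 48 h before reading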
Summary of the method: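 Gen2.2, 500 cells/well, phenol red-free RPMI/10% FBS/Pen-Strep; 48 h cpd, 37 °C/5% CO2; CTG lum, 15 min RT. Norm: DMSO = 100%, bortezomib 9.2 uM final = 0%.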

[11] = High-throughput drug toxicity screening in the BPDCN cell line Cal-1 (AID 1224825); settings: Cal-1 BPDCN cell viability, qHTS; at 45.8 µM (top of the series)
Summary of the method: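 500 Cal-1 cells/well, RPMI + glutamine + 10% FBS (phenol red-free); cpd added by pin tool; 48 h, 37C, 5% CO2; CTG 15 min RT, lumi read. Normalised: DMSO 100%, bortezomib 9.2 uM 0%.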

[12] = qHTS Screen of the MIPE 4.0 Collection Against Ewings Sarcoma (RDES) (AID 1259252; active = well fitted inhibition curve with a large enough effect; note: nearly all actives have a fitted effect of over 35% in size; note: potency is the fitted concentration of half-maximal effect); settings: RD-ES Ewing sarcoma viability, CellTiter-Glo, 48 h; series mostly up to 45.8 µM
Summary of the method: (§1)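 After a 4 h attachment period in RPMI/5% FBS, cells were pin-dosed with test compounds; DMSO served as negative and 9.2 uM bortezomib (final) as positive control. Luminescent CellTiter-Glo signal at 48 h defined viability.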

[13] = qHTS Screen of the MIPE 4.0 Collection Against Ewings Sarcoma (TC32) (AID 1259256; active = well fitted inhibition curve with a large enough effect; note: nearly all actives have a fitted effect of over 45% in size; note: potency is the fitted concentration of half-maximal effect); settings: TC32 Ewing sarcoma viability, CellTiter-Glo, 48 h; series mostly up to 45.8 µM
Summary of the method: as §1

[14] = Immunotoxin (SS1P) sensitization/mitigation study. Vehicle arm (DMEM) (AID 1159513); settings: cell viability with vehicle (DMEM); series mostly up to 46.1 µM; note: potency is the fitted concentration of half-maximal effect
[15] = Ebola virus entry assay, green fluorescence channel; remark: listed apart in the source
[16] = Ebola virus entry assay, ratio channel readout
[17] = Ebola virus entry assay, blue channel fluorescence; remark: listed apart in the source
[18] = Ebola virus entry cell assay, ratio channel
Throughout, for efficacy: 0% is about no effect.

For `CC1(CN2CCC(n3c(=O)[nH]c4ccccc43)CC2)OCc2ccccc2-n2cccc21` (stereo unspecified), the efficacy [1] was 64.1% (inactive), the AC50 [2] was 20 µM (active) and the AC50 [3] was 15.8 µM (active). The AC50 [4] was 15.8 µM (active) and the Potency [5] was 26.4 µM (active).

With `OC1(c2ccc(Cl)c(C(F)(F)F)c2)CCN(CCCC(c2ccc(F)cc2)c2ccc(F)cc2)CC1` the efficacy [1] was -169% (inactive), the AC50 [2] was 5.01 µM (active) and the AC50 [3] was 2.82 µM (active). For the same molecule, the AC50 [4] was 2.82 µM (active).

With `CCCCCCCCCCCCCCCC[N+](C)(C)CC` the efficacy [1] was -76.8% (inactive), the AC50 [2] was 25.1 µM (active) and the AC50 [3] was 11.2 µM (active). For the same molecule, the AC50 [4] was 11.2 µM (active).

For `Cc1cc(OCCOCC[N+](C)(C)Cc2ccccc2)ccc1C(C)(C)CC(C)(C)C`, the efficacy [1] was -204% (inactive), the AC50 [2] was 8.91 µM (active) and the AC50 [3] was 3.98 µM (active). The AC50 [4] was 3.98 µM (active).

In the case of `Oc1cccc2cccnc12`, the efficacy [1] was -17.8% (inactive), the outcome [2] was “inactive” and the outcome [3] was “inactive”. The outcome [6] was “inactive”, the outcome [4] was “inactive” and the Potency [7] was “inactive”. For the same molecule, the outcome [8] was “inactive”.

In the case of `O=c1oc2ccccc2c(O)c1C(CC(O)c1ccc(-c2ccc(Br)cc2)cc1)c1ccccc1` (stereo unspecified), the efficacy [1] was 92.1% (inactive), the outcome [2] was “inactive” and the outcome [3] was “inactive”. For the same molecule, the outcome [4] was “inactive”, the outcome [9] was “inactive” and the Potency [7] was “inactive”. The outcome [8] was “inactive”.

In the case of `C[C@@H]1O[C@@H](O[C@H]2C[C@@H](O)[C@]3(CO)[C@H]4[C@H](O)C[C@]5(C)[C@@H](C6=CC(=O)OC6)CC[C@]5(O)[C@@H]4CC[C@]3(O)C2)[C@H](O)[C@H](O)[C@H]1O`, the efficacy [1] was -93.6% (inactive), the AC50 [2] was 8.91 µM (active) and the AC50 [3] was 0.708 µM (active). The outcome [6] was “inactive”, the AC50 [4] was 0.708 µM (active) and the cell viability, % of control (lower = more cytotoxic) [10] was 26%. For the same molecule, the viability (% of control) [11] was 3.79%, the outcome [8] was “inactive” and the Potency [12] was 0.0833 µM (active). For the same molecule, the Potency [13] was 0.059 µM (active).

For `CCN(CC)CCOC(=O)C(O)(c1ccccc1)c1ccccc1`, the efficacy [1] was -15.5% (inactive), the outcome [2] was “inactive” and the outcome [3] was “inactive”. The outcome [6] was “inactive”, the outcome [4] was “inactive” and the outcome [9] was “inactive”. For the same molecule, the outcome [8] was “inactive”.

For `c1ccc(C2CC2)c(OCC2=NCCN2)c1`, the efficacy [1] was 46.8% (inactive), the AC50 [2] was 39.8 µM (active) and the outcome [3] was “inactive”. For the same molecule, the outcome [6] was “inactive”, the AC50 [4] was 39.8 µM (active) and the outcome [8] was “inactive”.

With `NCCc1cc(O)c(O)cc1O` the efficacy [1] was -42% (inactive), the AC50 [2] was 25.1 µM (active) and the outcome [3] was “inactive”. For the same molecule, the outcome [6] was “inactive”, the AC50 [4] was 39.8 µM (active) and the Potency [7] was “inactive”. The outcome [8] was “inactive”.

For `COC(=O)Nc1nc2ccc(C(=O)C3CC3)cc2[nH]1`, the efficacy [1] was 69.7% (inactive), the AC50 [2] was 8.91 µM (active) and the AC50 [3] was 7.94 µM (active). For the same molecule, the AC50 [4] was 7.94 µM (active).

With `CN1CC[C@H](c2c(O)cc(O)c3c(=O)cc(-c4ccccc4Cl)oc23)[C@H](O)C1` the efficacy [1] was 58.1% (inactive), the outcome [2] was “inactive” and the outcome [3] was “inactive”. The outcome [4] was “inactive” and the outcome [9] was “inactive”.

For `Cc1cccc(C)c1NC(=O)CN1CCCC1=O`, the efficacy [1] was -15.1% (inactive), the outcome [2] was “inactive” and the outcome [3] was “inactive”. The outcome [6] was “inactive”, the outcome [4] was “inactive” and the cell viability, % of control (lower = more cytotoxic) [10] was 116%. The viability (% of control) [11] was 110%, the outcome [8] was “inactive” and the Potency [12] was “inactive”.

For `CC(C)=CCOc1c2occc2cc2ccc(=O)oc12`, the efficacy [1] was 19.5% (inactive), the AC50 [2] was 25.1 µM (active) and the outcome [3] was “inactive”. The outcome [6] was “inactive”, the AC50 [4] was 25.1 µM (active) and the outcome [8] was “inactive”.

In the case of `CC[N+](CC)(CC)CC`, the efficacy [1] was -18.6% (inactive), the outcome [2] was “inactive” and the outcome [3] was “inactive”. The outcome [6] was “inactive”, the outcome [4] was “inactive” and the outcome [9] was “inactive”. The outcome [8] was “inactive”.

For `CCCCCCCCCCCCCC[N+](C)(C)Cc1ccccc1`, the efficacy [1] was -210% (inactive), the AC50 [2] was 39.8 µM (active) and the AC50 [3] was 25.1 µM (active). The AC50 [4] was 25.1 µM (active).

With `CC[C@@H](CO)NC(=O)[C@@H]1C=C2c3cccc4[nH]cc(c34)C[C@H]2N(C)C1` the efficacy [1] was -16.2% (inactive), the AC50 [2] was 7.94 µM (active) and the AC50 [3] was 10 µM (active). For the same molecule, the outcome [6] was “inactive”, the AC50 [4] was 10 µM (active) and the Potency [7] was “inactive”. The outcome [8] was “inactive”.

With `NCC(O)c1ccc(O)cc1` (stereo unspecified) the efficacy [1] was -25.6% (inactive), the outcome [2] was “inactive” and the outcome [3] was “inactive”. The outcome [6] was “inactive”, the outcome [4] was “inactive” and the outcome [9] was “inactive”. For the same molecule, the outcome [8] was “inactive”.

With `Cc1cccc(C)c1NC(=O)CN1CCN(CCCC(c2ccc(F)cc2)c2ccc(F)cc2)CC1` the efficacy [1] was 109% (inactive), the AC50 [2] was 3.16 µM (active) and the AC50 [3] was 3.16 µM (active). For the same molecule, the AC50 [4] was 3.16 µM (active).

For `Clc1ccc(CCC(Cn2ccnc2)Sc2c(Cl)cccc2Cl)cc1` (stereo unspecified), the efficacy [1] was -22% (inactive), the AC50 [2] was 25.1 µM (active) and the AC50 [3] was 22.4 µM (active). The outcome [6] was “inactive”, the AC50 [4] was 22.4 µM (active) and the Potency [7] was “inactive”. For the same molecule, the outcome [8] was “inactive”.

With `Cc1cc2c(C(C)C)c(O)c(O)c(C=O)c2c(O)c1-c1c(C)cc2c(C(C)C)c(O)c(O)c(C=O)c2c1O` the efficacy [1] was 104% (inactive), the AC50 [2] was 39.8 µM (active) and the outcome [3] was “inactive”. The AC50 [4] was 39.8 µM (active) and the Potency [5] was 8.33 µM (active).

In the case of `CS(=O)c1ccc(-c2nc(-c3ccc(F)cc3)c(-c3ccncc3)[nH]2)cc1` (stereo unspecified), the Potency [5] was “inactive” and the Potency [14] was “inactive”.

In the case of `CNC(=O)c1ccc(N2C(=S)N(c3ccc(C#N)c(C(F)(F)F)c3)C(=O)C23CCC3)cc1F`, the cell viability, % of control (lower = more cytotoxic) [10] was 16.5%, the viability (% of control) [11] was 7.78% and the Potency [7] was “inactive”. For the same molecule, the outcome [8] was “inactive”, the Potency [12] was 20.9 µM (active) and the Potency [13] was 23.5 µM (active).

With `COc1cc([C@@H]2c3cc4c(cc3[C@H](O)[C@H]3COC(=O)[C@H]23)OCO4)cc(OC)c1OC` the efficacy [1] was 25.2% (inactive), the AC50 [2] was 11.2 µM (active) and the AC50 [3] was 5.01 µM (active). For the same molecule, the AC50 [4] was 5.01 µM (active), the Potency [5] was 0.0037 µM (active) and the Potency [14] was 0.0083 µM (active).

With `CNC(=O)N1N=C(c2ccc(N)cc2)c2cc3c(cc2CC1C)OCO3` (stereo unspecified) the Potency [14] was 5.26 µM (active), the cell viability, % of control (lower = more cytotoxic) [10] was 24.2% and the viability (% of control) [11] was 9.51%. For the same molecule, the Potency [7] was “inactive”, the outcome [8] was “inactive” and the Potency [12] was 9.35 µM (active). For the same molecule, the Potency [13] was 11.8 µM (active).

With `Cn1c(CCCC(=O)O)nc2cc(N(CCCl)CCCl)ccc21` the outcome [15] was “inactive”, the outcome [16] was “inactive” and the outcome [2] was “inactive”. For the same molecule, the outcome [3] was “inactive”, the outcome [6] was “inactive” and the outcome [17] was “inactive”. The outcome [4] was “inactive”, the outcome [9] was “inactive” and the outcome [18] was “inactive”. For the same molecule, the Potency [5] was “inactive”, the Potency [14] was “inactive” and the cell viability, % of control (lower = more cytotoxic) [10] was 53.7%. For the same molecule, the viability (% of control) [11] was 6.62%, the Potency [7] was “inactive” and the outcome [8] was “inactive”. The Potency [12] was 26.4 µM (active) and the Potency [13] was “inactive”.

For `CC(O)(CS(=O)(=O)c1ccc(F)cc1)C(=O)Nc1ccc(C#N)c(C(F)(F)F)c1` (stereo unspecified), the Potency [14] was “inactive”, the cell viability, % of control (lower = more cytotoxic) [10] was 9.43% and the viability (% of control) [11] was 3.75%. For the same molecule, the Potency [7] was “inactive”, the outcome [8] was “inactive” and the Potency [12] was 0.59 µM (active). For the same molecule, the Potency [13] was 2.64 µM (active).
